ANO1 block: inhibitors of mouse TMEM16A calcium-activated chloride channel | 310,000 compounds, 1.2% hits | normalized B-score (activity score, 25-100; higher = stronger inhibition) at 10 µM | HEK293 TMEM16A/YFP iodide influx fluorescence, ionomycin | Q8BHY3;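 active = ratio plate-corrected score three or more library SD toward inhibition, starting fluorescence score within five deviations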;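 note: score derived from kinetic fluorescence span divided by baseline fluorescence per well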
ANO1 activ: activates or potentiates the mouse TMEM16A chloride channel; B-score at 10 µM; 340,000 compounds, 0.3% hits; AID 623877; Q8BHY3; HEK293 TMEM16A/YFP-H148Q/I152L, iodide quench fluorescence; hits give low values;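 active = fluorescence-ratio B-score plate-corrected deviation score at least 3 library SD below zero, with starting fluorescence score within 5 deviations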;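 note: channel opened by trigger with iodide after compound preincubation; score built on the fluorescence ratio of max minus min over baseline; more negative score means more quench and so TMEM16A activation or potentiation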
PHOSPHO1 inh: blocks human PHOSPHO1 phosphatase activity; AID 1565; 290,000 compounds, 1.1% hits; inhibition, % at 13.3 µM; Q8TCT1; recombinant PHOSPHO1, absorbance phosphatase assay; in the data active = inhibition above about 60%
CHT block: human CHT choline transport inhibition. CHT-expressing cells, membrane potential dye, choline response; hits give low values. 310,000 compounds, 0.86% hits. B-score at 10 µM. Q9GZV3;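 active = B-score over 3 SD under the library average, and starting fluorescence ratio not unusually high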;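 note: choline stimulus applied at its EC90 after an EC20 pre-addition; B-score computed on integrated fluorescence ratio after choline addition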
HDAC3 inhib: inhibitors of human histone deacetylase 3; recombinant HDAC3, fluorogenic peptide/trypsin coupled, fluorescence; inhibition, % at 8.3 µM; 320,000 compounds, 0.15% hits; in the data active = inhibition above about 26%, passing the limit was not always enough; inconclusive = no clear call, values can overlap the other calls
Target sequence (O15379 whole entry, looked up): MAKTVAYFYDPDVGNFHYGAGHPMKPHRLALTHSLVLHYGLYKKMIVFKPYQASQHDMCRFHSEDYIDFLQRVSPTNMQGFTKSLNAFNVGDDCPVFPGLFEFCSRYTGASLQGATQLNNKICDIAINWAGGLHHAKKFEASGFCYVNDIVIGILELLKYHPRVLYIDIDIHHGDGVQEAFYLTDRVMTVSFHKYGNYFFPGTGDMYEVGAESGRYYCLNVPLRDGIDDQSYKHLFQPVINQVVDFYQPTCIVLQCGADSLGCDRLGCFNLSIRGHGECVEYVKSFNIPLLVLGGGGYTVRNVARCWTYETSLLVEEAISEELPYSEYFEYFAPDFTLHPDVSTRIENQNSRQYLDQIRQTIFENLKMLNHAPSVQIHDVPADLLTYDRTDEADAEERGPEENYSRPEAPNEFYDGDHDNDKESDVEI
CHT allo act: allosteric activators of human choline transporter CHT; CHT-expressing cells, membrane potential dye, choline EC20; hits give high values; LV-AA mutant CHT in HEK293 cells; B-score at 10 µM; 310,000 compounds, 0.49% hits;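 active = initial fluorescence not abnormally high and integrated response B-score, plate-corrected, over 3 SD above library mean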
* = called active by the depositor; i = inactive; ? = inconclusive; . = no result given. Compounds with a hit are over-represented: about 3.2% of the library has one in this group of screens.

SMILES	ANO1 block	ANO1 activ	PHOSPHO1 inh	CHT block	HDAC3 inhib	CHT allo act
CC(C)Sc1nc2c(c(=O)[nH]c(=O)n2C)n1CC(O)COc1ccccc1 (stereo not drawn)	i	i	14.5	i	6.2	i
Cc1ccc(C(=O)NC(=S)N2CC(C)OC(C)C2)cc1[N+](=O)[O-] (stereo not drawn)	i	i	89.9*	i	-2.5	i
O=C(NCc1ccco1)C1CCN(C(=O)c2cc3sccc3n2Cc2ccc(Cl)cc2)CC1	100*	i	16.0	i	3.6	i
OC(C#Cc1ccccn1)c1cccs1 (stereo not drawn)	i	i	60.5*	i	2.3	i
O=C1/C(=C/c2ccc(F)cc2)SC(=S)N1Nc1ncc(C(F)(F)F)cc1Cl	i	i	86.4*	i	-7.3	i
CNC(=O)CSc1nc2sccc2c(=O)n1-c1ccccc1	i	i	12.0	i	7.2	i
CC(C)(C)N(CC(=O)NC1CCCCC1)C(=O)CS(=O)CC(=O)Nc1ccc(F)cc1 (stereo not drawn)	i	i	30.5	i	-0.9	i
C#CCOCCOCCOCCNc1nc(N2CCN(C(=O)CCCCCCCCCCNC(=O)[C@H]([C@@H](C)CC)n3cc(CCCCN=C(N)N)nn3)CC2)nc(N2CCN(C(=O)CCCCCCCCCCNC(=O)[C@@H]([C@H](C)O)n3cc(C)nn3)CC2)n1	25*	-24.9*	.	i	0.4	i
COc1ccc(NC(=O)C2CC(=O)n3ncnc3N2)cc1 (stereo not drawn)	i	i	3.8	i	4.1	i
CC(=C\c1ccccc1)/C=C1/SC(=S)N(CCC(=O)O)C1=O	i	i	-9.9	i	3.5	i
Cc1ccccc1OCC(O)Cn1c(Br)nc2c1c(=O)[nH]c(=O)n2C (stereo not drawn)	i	i	45.6	i	0.4	i
COc1ccc(C2C(C(=O)c3cccs3)=C(O)C(=O)N2c2nncs2)cc1 (stereo not drawn)	i	i	71.2*	i	13.7	i
CCCCCCC(=O)Nc1nc(C)c(-c2csc(Nc3cc(OC)ccc3OC)n2)s1	i	i	76.8*	i	12.0	i
O=C(CCC(=O)N1CCN(S(=O)(=O)c2ccc(Cl)cc2)CC1)NCc1ccccc1	i	i	-5.7	i	-0.1	i
CC1CCCCC1NC(=O)Cn1cccc1C(=O)c1ccccc1 (stereo not drawn)	i	i	69.7*	i	2.4	i
O=[N+]([O-])c1cc2c(c(CSc3nnc(Nc4ccccc4)s3)c1)OCOC2	i	i	100.3*	i	7.5	i
CCOC(=O)c1c(C)[nH]c(C(=O)COC(=O)CNC(=O)c2ccc(Cl)cc2)c1C	i	i	-3.4	i	-0.7	i
CC(C)OCCCNC(=S)Nc1ccc(S(N)(=O)=O)cc1	i	i	85.6*	i	9.2	i
Cn1ccnc1SCC(=O)NC1CCCC1	i	i	-19.4	i	-1.5	i
Cc1ccc(O)c(Nc2c3ccccc3nc3ccccc23)c1	25*	i	14.1	i	-0.3	i
COc1ccccc1C(=O)OCn1nnc2ccccc2c1=O	i	i	31.1	i	-7.7	i
CC(C)n1c(SCC(=O)Nc2ccc(F)cc2)nnc1C1CC1	i	i	36.4	i	-1.1	i
COC(=O)c1sc(N2C(=O)C(O)=C(C(=O)c3ccc(C)o3)C2c2cccs2)nc1C (stereo not drawn)	i	i	37.7	-5.84*	-3.1	i
Cc1cc(OCCCCN2C(=O)NC(C)(C)C2=O)ccc1[N+](=O)[O-]	25*	i	29.5	i	5.4	i
CCCCN(C)CCCNC(=O)c1cn(CC)c2ccc(S(=O)(=O)N3CCc4ccccc4C3)cc2c1=O	i	i	8.6	i	1.0	i
SMILES	ANO1 block	ANO1 activ	PHOSPHO1 inh	CHT block	HDAC3 inhib	CHT allo act
Cc1ccc(S(=O)(=O)n2nccc2-c2c(-c3ccc(Cl)cc3)noc2C)cc1	i	-4.86*	40.9	i	-5.5	i
CCCSc1nc2sc3c(c2c(=O)[nH]1)CCN(Cc1ccccc1)C3	i	-5.59*	8.2	i	-51.7	i
O=C(Nc1ccc(NC(=O)c2ccc([N+](=O)[O-])cc2[N+](=O)[O-])cc1)c1ccco1	i	i	-11.8	i	-1.5	i
Cc1ccc(OCCOC(=O)Cn2nc(C)c([N+](=O)[O-])c2C)cc1	i	i	44.0	i	-0.6	i
Cc1cccc(-n2nnnc2SCC(=O)c2cc(C)n(Cc3ccco3)c2C)c1	i	i	75.9*	i	1.8	i
CC1CCC(C(=O)c2c(O)c3ccccc3oc2=O)CC1 (stereo not drawn)	i	i	0.3	-10.7*	0.6	i
CCCOc1ccc(Cl)cc1/C=C1/C(=O)ON=C1C	i	i	5.2	i	2.8	i
Nc1c(SCCC(=O)O)ccc2c1C(=O)c1ccccc1C2=O	i	-5.32*	31.6	i	6.5	i
COc1cccc(NC(=O)Nc2ccc3c(c2)OCO3)c1	i	i	19.0	i	-8.8	i
COc1cc(/C=N/N(CCO)C2=NS(=O)(=O)c3ccccc32)cc(OC)c1OC	i	i	35.6	i	-3.1	i
O=C(O)c1oc2ccccc2c1CSc1ccc(Cl)cc1	i	i	16.1	i	-0.9	i
CN(c1ccccc1)S(=O)(=O)c1cccc(C(=O)OCC(=O)NCc2ccco2)c1	i	i	65.8*	i	-12.3	i
Cc1nc(N2CCC(C(N)=O)CC2)c2c(-c3cccs3)csc2n1	i	i	-3.0	i	3.0	i
O=C(c1noc2c1CCCC2)N1CCN(c2ccc(F)cc2)CC1	i	i	9.1	i	-2.6	i
O=C(CSc1nnc(-c2ccccc2)c2ccccc12)NCC1CCCO1 (stereo not drawn)	i	-6.82*	16.1	i	1.6	i
O=C(CSc1nn(-c2ccccc2)c(=S)s1)NC(=O)NCc1ccco1	i	i	78.0*	i	0.7	i
O=C(NCCc1cn2ccccc2n1)c1ccccc1F	i	i	16.9	i	0.1	i
CC1CCCN(CC(=O)Nc2ccc(S(=O)(=O)N3CCCCCC3)cc2)C1 (stereo not drawn)	i	i	23.2	i	-2.8	i
C#CCOCCOCCOCCNc1nc(N2CCN(C(=O)CCCCCCCCCCNC(=O)[C@H](CCCCN)n3cc(C[C@@H](C)CC)nn3)CC2)nc(N2CCN(C(=O)CCCCCCCCCCNC(=O)[C@@H]([C@H](C)O)n3cc(C)nn3)CC2)n1	i	-17.7*	.	i	-2.3	i
O=C(O)c1cc2cc(Cl)ccc2oc1=O	i	i	49.6	i	3.8	i
O=[N+]([O-])c1ccccc1S(=O)(=O)NCCC1=CCCCC1	25*	i	-4.6	i	-1.2	i
CC(=O)c1ccc(NC(=S)NCCc2ccc(S(N)(=O)=O)cc2)cc1	i	i	4.5	i	-2.0	i
CC1(C(=O)CSc2ncn[nH]2)CCC(=O)O1 (stereo not drawn)	i	.	92.8*	i	13.2	i
